PubChem BioAssay AID1159580 (chemical genetic matrix, 2015)
About 2,000 (36%) of roughly 5,500 compounds were called active. Not shown: some 18% with an inconclusive outcome. Cut-off read from the data, not from the text of the source: active = normalized growth mostly below about 0.91 (no sharp cut-off); inconclusive = no clear call, values can overlap the other calls; inactive = mostly above about 0.92. The list shows a part of the results.

Assay: chemical genetic growth profiling, strain panel (AID 1159580);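 note: tested at 20 µM; growth read once vehicle control cultures reached saturation at 30 °C; 1 = growth at the plate median or of vehicle wells; lower values mean less growth of the strain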
Conditions: S. cerevisiae deletion strains, growth OD

Measured: normalized growth

CC(C)(C)C(=O)/C(C#N)=C/c1c(Cl)cccc1Cl
inactive: locus YDL028C, strain MPS1, stronger effect = lower value 0.919 | locus YDL108W, strain KIN28, stronger effect = lower value 0.957 | locus YDR052C, strain DBF4, stronger effect = lower value 0.915 | locus YDR226W, strain ADK1, stronger effect = lower value 0.913 | locus YPR111W, strain DBF20, stronger effect = lower value 0.949
active: locus YAR019C, strain CDC15, stronger effect = lower value 0.366 | locus YBL105C, strain PKC1, stronger effect = lower value 0.373 | locus YBR135W, strain CKS1, stronger effect = lower value 0.894 | locus YBR136W, strain MEC1, stronger effect = lower value 0.722 | locus YDL017W, strain CDC7, stronger effect = lower value 0.695 | locus YDL214C, strain PRR2, stronger effect = lower value 0.124 | locus YDR054C, strain cdc34, stronger effect = lower value 0.291 | locus YDR477W, strain SNF1, stronger effect = lower value 0.11 | locus YER123W, strain YCK3, stronger effect = lower value 0.105 | locus YER133W, strain GLC7, stronger effect = lower value 0.108 | locus YFL029C, strain CAK1, stronger effect = lower value 0.315 | locus YFR019W, strain FAB1, stronger effect = lower value 0.108 | locus YFR028C, strain CDC14, stronger effect = lower value 0.575 | locus YGR040W, strain KSS1, stronger effect = lower value 0.112 | locus YGR052W, strain FMP48, stronger effect = lower value 0.136 | locus YGR092W, strain DBF2, stronger effect = lower value 0.11 | locus YHR030C, strain SLT2, stronger effect = lower value 0.111 | locus YHR079C, strain IRE1, stronger effect = lower value 0.112 | locus YHR082C, strain KSP1, stronger effect = lower value 0.137 | locus YHR205W, strain SCH9, stronger effect = lower value 0.000694 | locus YIL147C, strain SLN1, stronger effect = lower value 0.691 | locus YJL095W, strain BCK1, stronger effect = lower value 0.104 | locus YJL157C, strain FAR1, stronger effect = lower value 0.105 | locus YJR016C, strain ILV3, stronger effect = lower value 0.64 | locus YJR066W, strain TOR1 (second series), stronger effect = lower value 0.124 | locus YJR066W, strain TOR1, stronger effect = lower value 0.131 | locus YKL048C, strain ELM1, stronger effect = lower value 0.151 | locus YKL067W, strain YNK1, stronger effect = lower value 0.129 | locus YKL101W, strain HSL1, stronger effect = lower value 0.131 | locus YKL193C, strain SDS22, stronger effect = lower value 0.506 | locus YKL203C, strain TOR2, stronger effect = lower value 0.115 | locus YLR113W, strain HOG1, stronger effect = lower value 0.165 | locus YLR133W, strain CKI1, stronger effect = lower value 0.125 | locus YLR403W, strain SFP1, stronger effect = lower value 0.0102 | locus YML070W, strain DAK1, stronger effect = lower value 0.122 | locus YMR001C, strain CDC5, stronger effect = lower value 0.401 | locus YMR205C, strain PFK2 (second series), stronger effect = lower value 0.142 | locus YMR277W, strain FCP1, stronger effect = lower value 0.397 | locus YNL006W, strain LST8, stronger effect = lower value 0.341 | locus YNL020C, strain ARK1, stronger effect = lower value 0.118 | locus YNL161W, strain CBK1, stronger effect = lower value 0.402 | locus YNL183C, strain NPR1, stronger effect = lower value 0.132 | locus YNL207W, strain RIO2, stronger effect = lower value 0.359 | locus YNL222W, strain SSU72, stronger effect = lower value 0.619 | locus YNL307C, strain MCK1 (second series), stronger effect = lower value 0.105 | locus YOL078W, strain AVO1, stronger effect = lower value 0.492 | locus YOL136C, strain PFK27, stronger effect = lower value 0.116 | locus YOR061W, strain CKA2, stronger effect = lower value 0.157 | locus YOR119C, strain RIO1, stronger effect = lower value 0.115 | locus YOR231W, strain MKK1, stronger effect = lower value 0.131 | locus YOR329C, strain SCD5, stronger effect = lower value 0.513 | locus YPL031C, strain PHO85, stronger effect = lower value 0.102 | locus YPL153C, strain RAD53, stronger effect = lower value 0.115 | locus YPL204W, strain HRR25, stronger effect = lower value 0.11 | locus YPL209C, strain IPL1, stronger effect = lower value 0.495 | locus YPL256C, strain CLN2, stronger effect = lower value 0.152 | locus YPR025C, strain CCL1, stronger effect = lower value 0.652 | strain NNK1, stronger effect = lower value 0.265 | strain TSCII, stronger effect = lower value 0.322
